Screening data deposited in PubChem by National Center for Advancing Translational Sciences (NCATS).
Shown are actives, neighbours in structure and some others; about 2.4% of the full set was active somewhere.
D2 ag-1: HTS Assay for Allosteric Agonists of the Human D2 Dopamine Receptor: Primary Screen for Agonists; D(2) dopamine receptor (Homo sapiens), P14416; activation, % at 2 µM; HEK293 T-REx D2 cells, calcium flux agonist mode; hit rate 0.53% among 340,000;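 active = activation over 3 SD above normal in the single-dose calcium agonist read, cut at about 30% in these data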
Target sequence (P14416 whole entry, looked up): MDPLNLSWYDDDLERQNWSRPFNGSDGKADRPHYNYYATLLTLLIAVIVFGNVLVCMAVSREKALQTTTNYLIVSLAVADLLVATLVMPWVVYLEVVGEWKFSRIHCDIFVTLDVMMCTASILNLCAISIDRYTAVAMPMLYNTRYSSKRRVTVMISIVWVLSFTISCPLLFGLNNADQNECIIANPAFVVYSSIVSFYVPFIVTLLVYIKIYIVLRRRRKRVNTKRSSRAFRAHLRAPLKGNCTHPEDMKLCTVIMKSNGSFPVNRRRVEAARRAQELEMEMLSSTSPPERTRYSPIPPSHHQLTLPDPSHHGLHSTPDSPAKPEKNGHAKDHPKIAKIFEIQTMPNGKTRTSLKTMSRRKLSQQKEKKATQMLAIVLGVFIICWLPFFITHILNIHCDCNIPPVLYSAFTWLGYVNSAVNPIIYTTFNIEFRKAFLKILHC
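HEK293 Trex D2 cells, tetracycline-induced, o/n 30 C 5% CO2; no-wash Ca dye, RT 30–90 min; 10-cycle baseline, 23 nl cpd added, kinetic Ca read 180 s; agonist hits = positive Ca response.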
D2 PAM-1: HTS Assay for Positive Allosteric Modulators of the Human D2 Dopamine Receptor: Primary Screen for Potentiators; potentiation, % at 10 µM; HEK293 T-REx D2, calcium flux, EC20 dopamine potentiation; AID 485347, 2010; hit rate 0.34% among 340,000;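 active = potentiation over 3 SD above the plate norm, cut at about 30% in these data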
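Potentiation of an EC20 dopamine calcium response is measured in a force-coupled, tetracycline-inducible Hek293 Trex D2 line. Compound-only kinetic reads over 180 s flag agonists before dopamine addition.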
D2 antagonist: HTS Assay for Allosteric Antagonists of the Human D2 Dopamine Receptor: Primary Screen for Antagonists; D(2) dopamine receptor (Homo sapiens), P14416; HEK293 TREx D2 cells, calcium flux, dopamine EC80; inhibition, % at 10 µM; hit rate 2% among 340,000; in the data active = inhibition above about 30%; inactive = below that, where a call was filed
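In this primary screen, negative modulation is detected by tracking calcium flux after an EC80 dopamine challenge in inducible HEK293 T-REx D2 cells preexposed to test compound for 180 s.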
D2 PAM-2: Beta-Arrestin HTS for Positive Allosteric Modulators of the Human D2 Dopamine Receptor: Potentiators | D(2) dopamine receptor (Homo sapiens), P14416 | DiscoveRx D2 beta-arrestin cells, luminescence, 90 min; 100% = 57 uM dopamine signal | potentiation, % (no concentration beside the values) | hit rate 0.23% among 360,000 | AID 624464, 2012; in the data active = potentiation above about 50%
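PathHunter D2 cells, attached overnight at 37 deg C, received compound in DMSO plus dopamine at EC20 (50 nM final) for 90 min at 37 deg C. Beta-arrestin recruitment was read as luminescence after 1 h with detection reagent at ambient temperature.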
D2 ag-2: Beta-Arrestin HTS for Positive Allosteric Modulators of the Human D2 Dopamine Receptor: Agonists. activation, % (no concentration beside the values). DiscoveRx PathHunter D2 beta-arrestin, luminescence, 90 min; 100% = 57 uM dopamine signal. hit rate 0.084% among 360,000; in the data active = activation above about 40%
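DiscoveRx PathHunter D2 beta-arrestin cells (2,100/well) attached overnight, then compound-stimulated 90 min at 37 C in HBSS/10 mM HEPES/0.1% Tween-20 buffer; beta-galactosidase complementation read by luminescence after 1 h at ambient temperature. Dopamine 57 uM final (EC100) as control.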
A number is an active result.

For COc1ccc(/C=C\C(=O)NCC(=O)N/N=C/c2ccc(O)cc2O)cc1 the results were D2 ag-1 inactive, D2 PAM-1 inactive, D2 antagonist inactive, D2 PAM-2 inactive and D2 ag-2 inactive.
Screening O=C(Nc1ccncc1)c1cc2ccccc2cc1O returned D2 ag-1 inactive, D2 PAM-1 inactive, D2 antagonist inactive, D2 PAM-2 137 and D2 ag-2 inconclusive.
Cc1cc(C)n2nc(CCc3nc4nc(C)cc(C)n4n3)nc2n1 was read as D2 ag-1 inactive, D2 PAM-1 inactive and D2 antagonist inactive.
For COc1ccccc1N1CCN(Cc2cc3c(cc2[N+](=O)[O-])OCO3)CC1 the results were D2 ag-1 inactive, D2 PAM-1 inactive, D2 antagonist 52, D2 PAM-2 inactive and D2 ag-2 inactive.
Cc1nc(N2CCOCC2)[nH]c(=O)c1C(O)C(Cl)(Cl)Cl (centres undefined) was read as D2 ag-1 inactive, D2 PAM-1 inactive, D2 antagonist 48, D2 PAM-2 inactive and D2 ag-2 inactive.
`CSc1nsc(SCC(=O)Nc2ccc(OC(C)=O)cc2)n1` gave D2 ag-1 inactive, D2 PAM-1 inactive, D2 antagonist inactive, D2 PAM-2 inactive and D2 ag-2 inactive.
COC(=O)c1cc2c(ccn2-c2ccc(F)cc2)n1CC(C)C was read as D2 ag-1 inactive, D2 PAM-1 inactive, D2 antagonist inactive, D2 PAM-2 inactive and D2 ag-2 inactive.
For CCOc1ccc(C2C(C#N)=C(N)SC(N)=C2C#N)c(OCC)c1 the results were D2 ag-1 inactive, D2 PAM-1 inactive, D2 antagonist 31, D2 PAM-2 inactive and D2 ag-2 inactive.
`O=C(Cn1cnc2c(cnn2-c2ccc(F)cc2)c1=O)NCc1ccco1` gave D2 ag-1 inactive, D2 PAM-1 inactive, D2 antagonist inactive, D2 PAM-2 inactive and D2 ag-2 inactive.
For O=C(CCNS(=O)(=O)c1ccc(Br)cc1)NCc1cccs1 the results were D2 ag-1 inactive, D2 PAM-1 inactive, D2 antagonist inactive, D2 PAM-2 inactive and D2 ag-2 inactive.
For Cc1ccc(C(=O)Nc2ccc(C(F)(F)F)n(C)c2=O)cc1 the results were D2 ag-1 inactive, D2 PAM-1 32, D2 antagonist inactive, D2 PAM-2 inactive and D2 ag-2 inactive.
`CCNC(=O)c1cnc2c(-c3ccccc3)c(C)nn2c1C` gave D2 ag-1 inactive and D2 PAM-1 inactive.
COc1ccccc1N1CCN(C2CCN(C(=O)c3cc(OC)c(OC)c(OC)c3)CC2)CC1 was read as D2 ag-1 inactive, D2 PAM-1 inactive, D2 antagonist inactive, D2 PAM-2 inactive and D2 ag-2 inactive.
For CC(C)Cn1c(N)c(C(=O)CSc2ccc3c(c2)OCCO3)c(=O)n(C)c1=O the results were D2 ag-1 inactive, D2 PAM-1 33, D2 antagonist inactive, D2 PAM-2 inactive and D2 ag-2 inactive.
For COc1ccc2nc(N=NC3=C(O)CC(C)(C)CC3=O)sc2c1 the results were D2 ag-1 inactive, D2 PAM-1 inactive, D2 antagonist 33.7, D2 PAM-2 inactive and D2 ag-2 inactive.
For COc1cccc(/C(O)=C2/C(=O)C(=O)N(CCN3CCOCC3)C2c2cccs2)c1 (centres undefined) the results were D2 ag-1 inactive, D2 PAM-1 inactive, D2 antagonist inactive, D2 PAM-2 inactive and D2 ag-2 inactive.
Screening COc1ccc(C(N)=O)cc1NC(=O)c1cccc(F)c1 returned D2 ag-1 inactive, D2 PAM-1 inactive, D2 antagonist inactive, D2 PAM-2 inactive and D2 ag-2 inactive.
`O=C(NNc1ccccc1Br)C(=O)n1ccc2ccccc21` gave D2 ag-1 inactive, D2 PAM-1 inactive, D2 antagonist inactive, D2 PAM-2 inactive and D2 ag-2 inactive.
`Cc1cc(N2C(=O)C(O)=C(C(=O)c3cc4ccccc4o3)C2c2ccc(Br)cc2)no1` (centres undefined) gave D2 PAM-1 inactive, D2 PAM-2 inactive and D2 ag-2 inactive.
`N/C(=N\OC(=O)c1cccc(Cl)c1)c1ccncc1` gave D2 ag-1 inactive, D2 PAM-1 inactive, D2 antagonist inactive, D2 PAM-2 inactive and D2 ag-2 inconclusive.
`COc1cc2[nH]c(=S)nc(NCc3ccc(C)cc3)c2cc1OC` gave D2 ag-1 inactive, D2 PAM-1 inactive, D2 antagonist 41, D2 PAM-2 inactive and D2 ag-2 inactive.
For C/C(=C(/NC(=O)c1ccccc1)C(=O)O)c1ccco1 the results were D2 ag-1 inactive, D2 PAM-1 inactive, D2 antagonist inactive, D2 PAM-2 inactive and D2 ag-2 inactive.
`COc1cc(CCC(=O)OCC(=O)N2CC(=O)Nc3ccccc32)cc(OC)c1OC` gave D2 PAM-2 inactive and D2 ag-2 inactive.
`CCN(CCCNC(=O)CNC(=O)Cn1cnc2ccccc2c1=O)c1cccc(C)c1` gave D2 ag-1 inactive, D2 PAM-1 inactive, D2 antagonist inactive, D2 PAM-2 inactive and D2 ag-2 inactive.
`Cc1nc(N)sc1C(=O)N/N=C/c1ccccc1[N+](=O)[O-]` gave D2 ag-1 inactive, D2 PAM-1 inactive and D2 antagonist 33.
Screening O=C(CSC1=NCCN1)Nc1cccc(C(F)(F)F)c1 returned D2 ag-1 inactive, D2 PAM-1 inactive, D2 antagonist 75, D2 PAM-2 inactive and D2 ag-2 inactive.
Screening Cc1ccc(CNc2ncnc3cc(Cl)ccc23)cc1 returned D2 ag-1 inactive, D2 PAM-1 inactive, D2 antagonist inactive, D2 PAM-2 inactive and D2 ag-2 inactive.
`CCN(CC)S(=O)(=O)c1cc(NC(=O)C2CCN(c3ncnc4sc(C)c(C)c34)CC2)ccc1Cl` gave D2 ag-1 inactive, D2 PAM-1 inactive, D2 antagonist 36, D2 PAM-2 inactive and D2 ag-2 inactive.
Screening COc1ccc(CNC(=O)CCNS(=O)(=O)c2cc(Br)cnc2N)cc1 returned D2 ag-1 inactive, D2 PAM-1 46, D2 antagonist inactive, D2 PAM-2 inactive and D2 ag-2 inactive.
For CC(C)(C)C(=O)NC(=S)NNC(=O)C(c1ccccc1)c1ccccc1 the results were D2 ag-1 99, D2 PAM-1 inactive, D2 antagonist 75, D2 PAM-2 inactive and D2 ag-2 inactive.
For Cc1ccc(/C=C/C(=O)NCCCc2ccccc2)cc1 the results were D2 ag-1 inactive, D2 PAM-1 inactive, D2 antagonist inactive, D2 PAM-2 inactive and D2 ag-2 inactive.
